In PubChem BioAssay AID485364 (National Center for Advancing Translational Sciences (NCATS), 2010):
In all, about 360,000 compounds went through this assay and about 11,000 (3.1%) were called active. Another 4% or so got no clear call; they are omitted. This is one part of a sample in which actives are shown more often than they occur. A number with no mark means an inactive call. The call rests on the fitted dose curve; in most records, active means well fitted inhibition curve with a large enough effect; inconclusive means small, poorly fitted or top-dose-only effect; inactive means no such curve, though single readings can be large or run the other way.

target: Schistosoma mansoni thioredoxin glutathione reductase (TGR) (UniProt Q962Y6); experiment: qHTS Assay for the Inhibitors of Schistosoma Mansoni Peroxiredoxins; settings: purified TGR, DTNB reduction, TNB absorbance 405 nm; series mostly up to 114 µM; activity change, negative = inhibition: at the top concentration; further: nearly all actives have a fitted effect of over 60% in size
Source text: Schistosomiasis is a major neglected tropical disease that currently affects over 200 million. It is caused by different species of flatworms, such as Schistosoma mansoni. Over the last century, drugs to treat the disease have evolved from potassium antimonyl tartrate, artemisinin, oxamniquine, to praziquantel, with praziquantel remaining the universally-used single drug of choice over the past three decades. However, transmission rates have changed little with praziquantel, and there is evidence for the development of drug resistant parasites. Because there is currently no suitable alternative therapy available, there is an urgent need to identify new targets and drugs for schistosomiasis treatment. Thioredoxin glutathione reductase (TGR), one uniquely positioned S. mansoni enzyme, has been identified as a major component of the worms' distinct and compressed antioxidant "firewall". TGR is a multifunctional enzyme that catalyzes the interconversion between reduced and oxidized forms of both glutathione (GSH) and thioredoxins, thus making it an attractive new antiparasitic target. Recently, a quantitative high-throughput screen of the NIH Molecular Libraries Small Molecule Repository (MLSMR, ~71K at the time of the screen in 2007) was performed using an assay that targeted both TGR and peroxiredoxin2 (Prx2, an H2O2-reducing enzymatic component of the S. mansoni redox "firewall") by following the decrease of NADPH fluorescence. […] Additional mechanistic link between exogenous NO donation and parasitic injury for the oxadiazole-2-oxide class of compounds was also expanded and better defined. Although the screen addressed both TGR and Prx2, the assay required post-screen target deconvolution for further characterization of the actives. In addition, the fluorescence assay was also subject to fluorescence interference from compound library members. We have developed a 1536-well-based kinetic HTS assay to address TGR alone. The assay followed the reduction of 5, 5'-dithiobis (2-nitrobenzoic acid) (DTNB) (Ellman's reagent) by NADPH and measured the increase in absorbance at 412 nm of the reaction product, TNB. […] This assay format can be used to screen the current MLSMR collection (with >300K compounds available) to find novel TGR inhibitors. Furoxan is a good choice to serve as a positive control in the primary HTS assay.
Three microliters of reagents (100 uM NADPH and 20 nM TGR or 100 uM NADPH as no-enzyme control) were dispensed into 1,536-well black clear-bottomed plates. Compounds (23 nL) were transferred via Kalypsys pin tool equipped with 1536-pin array (10 nL slotted pins, V&P Scientific, San Diego, CA). The plates were then be incubated for 15 min at room temperature, and 1 uL aliquot of 500 uM NADPH were added, immediately followed by a 1 uL aliquot of 15 mM DTNB to start the reaction. The plate was transferred to a ViewLux high-throughput CCD imager (Perkin-Elmer, Wellesley, MA) where kinetic measurements of the TNB absorbance were acquired using a 405 excitation filter. Throughout the screen, reagent bottles and all liquid lines were made light-tight to minimize reagent degradation. All screening operations were performed on a fully integrated robotic system (Kalypsys, San Diego, CA) containing one RX-130 and two RX-90 anthropomorphic robotic arms (Staubli, Duncan, SC). Library plates were screened starting from the lowest and proceeding to the highest concentration, and a "double-dipping" step of the highest concentration was required to access higher concentrations of compounds. Vehicle-only plates, with DMSO being pin-transferred to the entire column 5-48 compound area, were inserted uniformly at the beginning and the end of each library in order to monitor for and record any shifts in the background, which can be affected by reagent dispensers or loss in enzyme activity overtime. […]
On the % scale 0 is the no-effect control and ±100 the full control effect; potency means the concentration at half of the fitted maximal effect.

SMILES	activity change, negative = inhibition	Potency
Cc1cccc(N2CCN(C(=O)Cn3ncc4c5ccccc5n(C)c4c3=O)CC2C)c1 (stereo not drawn)	5.55%	–
CCc1cccc(NC(=O)CN(c2ccc(C)c(C)c2)S(=O)(=O)c2ccsc2C(=O)OC)c1	7.42%	–
O=C(O)CCCn1c(=O)c2cccn2c2ccc(F)cc21	-2.82%	–
Cc1cc(C(=O)COC(=O)CNC(=O)c2ccc(F)cc2)c(C)n1Cc1ccco1	-4.25%	–
CC(C)Cn1c(=O)c2ccccc2n2c(-c3cccc(Cl)c3)nnc12	2.27%	–
Cc1cc(C)c2[nH]c(=O)c(C(c3nnnn3Cc3ccc4c(c3)OCO4)N3CCCC3)cc2c1 (stereo not drawn)	–	15.8 µM (active)
Cc1ccc(C)c(S(=O)(=O)n2cnc3ccccc32)c1	5.84%	–
CSc1ccccc1NC(=O)COC(=O)CCCOc1ccc(C)cc1	-1.77%	–
COc1ccc2c(CNCCc3ccccc3C)c(C(=O)O)n(Cc3ccccc3C)c2c1	-2.09%	–
CCOC(=O)C1CCCN(CC(=O)Nc2cc(C)c3c(=O)oc4ccccc4c3n2)C1 (stereo not drawn)	3.8%	–
CCOc1cccc(CC(=O)N2CCc3c([nH]c4ccccc34)C2c2ccc(OC)cc2)c1OCC (stereo not drawn)	9.6%	–
CCOc1ccccc1NC(=S)NC(=O)CCc1ccccc1	–	7.94 µM (active)
COc1ccc(-c2cc(C(=O)N(C)CC(=O)Nc3ccccc3Cl)c3ccccc3n2)cc1OC	3.05%	–
Clc1ccc(CSc2nnc3c(n2)[nH]c2ccccc23)cc1	10.3%	–
O=C(NCc1ccco1)c1nc2ncccn2n1	0.0944%	–
CCOC(=O)N1CCN(CC(=O)n2c(C)c(C)c3ccccc32)CC1	-20.4%	–
CCN1CCCC1CNC(=O)c1cc2c(=O)n(C)c3ccccc3c2n1C (stereo not drawn)	–	50.1 µM (active)
CC1=C(C(=O)Nc2ccc(Cl)cc2)C(c2ccco2)NC(=O)N1 (stereo not drawn)	3.63%	–
CC(=O)N1c2ccc(S(=O)(=O)N3CCCCCC3)cc2CC1C(=O)NCc1ccccc1C (stereo not drawn)	1.56%	–
COc1ccc(C(=O)CC2C(=O)N(C)C(=O)N(C)C2=O)cc1	–	25.1 µM (active)
CSc1ccc(NC(=O)Cn2nnnc2-c2ccccc2F)cc1	3.69%	–
CCn1c(=O)c(=O)[nH]c2c(=O)oc3ccc(S(=O)(=O)Nc4ccc(OC)cc4)cc3c21	–	35.5 µM (active)
COc1ccc(-c2cc(C(=O)Nc3sc4c(c3C(N)=O)CCCC4)no2)cc1	-10%	–
CCc1ccccc1NC(=O)[C@@H]1CCC(=O)N1C1OC(=O)c2c1ccc(OC)c2OC (stereo partly drawn)	-3.57%	–
O=C(NN1C(=O)C2C3C=CC(O3)C2C1=O)c1ccncc1 (stereo not drawn)	–	20 µM (active)

SMILES	activity change, negative = inhibition	Potency
CC(C)CN(CC(C)C)C(=O)CN1c2cccc3cccc(c23)S1(=O)=O	-11.9%	–
COc1ccc(C(=O)CSc2c(C(C)C)cnc3c2c(=O)n(C)c(=O)n3C)cc1	-11.9%	–
CCC(=O)Nc1cccc(-c2nc3cc(C)ccc3o2)c1	11%	–
CC1=C/C(=N\OS(=O)(=O)c2ccccc2)C=CC1=O	–	2.24 µM (active)
Cc1ccc2oc(=O)c3cnn(CC(=O)N4CCN(c5cccc(Cl)c5)CC4)c3c2c1	2.82%	–
Cc1c2cnn(-c3ccccc3)c(=O)c2c(C)n1C(C)C(=O)Nc1ccc(Br)cc1F (stereo not drawn)	-0.551%	–
CC(C)(C)c1ccc(/C=C/C(=O)NC2CCS(=O)(=O)C2)cc1 (stereo not drawn)	12.1%	–
CCOC(=O)c1c(NC(=O)COc2cc(C)ccc2C(C)C)sc(C)c1C	-1.77%	–
CCOC(=O)c1c(C(C#N)C#N)cc(C)nc1C	2.77%	–
CCOc1cnc(-c2c(-c3ccccc3Cl)noc2C)o1	-5.55%	–
Cn1c(C(=O)Nc2cccc(C(F)(F)F)c2)cc2c(=O)n3ccccc3nc21	-5.71%	–
CCc1ccc2ncc3c(-c4ccc(C)cc4)nn(CC(=O)NCc4ccccc4)c3c2c1	-0.883%	–
Cc1ccc(S(=O)(=O)c2c(Nc3cccc(Cl)c3)sc(C(=O)c3ccc4c(c3)OCO4)c2N)cc1	-2.28%	–
Cc1cc(NS(=O)(=O)c2ccc3oc(=O)c4ncn(C)c4c3c2)ccc1Br	1.12%	–
CSCCC1NC2(C(=O)Nc3ccc(Cl)cc32)[C@@H]2C(=O)N(C3CCCC3)C(=O)[C@H]12 (stereo partly drawn)	–	31.6 µM (active)
CCOC(=O)N1CCc2c(sc3c2c(=O)n(-c2ccc(CC)cc2)c(=O)n3C)C1	4.2%	–
CCOc1ccccc1NC(=O)Cn1nnc(C(=O)Nc2ccc(C)c(C)c2)c1N	-7.69%	–
CC(C)(C)c1ccc(C(=O)NCC(c2ccco2)S(=O)(=O)c2ccc(F)cc2)cc1 (stereo not drawn)	–	11.2 µM (active)
O=C(/C=C/Sc1ncn[nH]1)c1ccc(Cl)cc1	–	0.794 µM (active)
Cc1ccccc1CN1C[C@@H]2C[C@@H](c3cn(C)nc3-c3ccccc3)N3CCC[C@@]23C1=O	–	7.94 µM (active)
COc1ccc(CNC(=O)c2cc3c(=O)[nH]c4ccccc4c3s2)cc1	-3.05%	–
CC1=Nc2cc(C(=O)N3CCC(C)CC3)ccc2Sc2ccc(Cl)cc21	12.6%	–
COc1ccc(CN(Cc2ccc(OC)cc2)C(=O)c2cccs2)cc1	15.4%	–
Cc1ccc2sc(N(CCN(C)C)C(=O)/C=C/c3cccs3)nc2c1C	2.08%	–
O=C(CCCN1C(=O)/C(=C/c2cccs2)SC1=S)Nc1ccc(O)cc1	-9.78%	–

SMILES	activity change, negative = inhibition	Potency
Cc1cc(C(=O)OCC(=O)Nc2ccccc2Cl)c(C)o1	-10.9%	–
COc1ccc(CCN2C(=O)N(c3cccc(OC)c3)C(=O)C2CC(=O)Nc2ccccc2)cc1 (stereo not drawn)	2.12%	–
CCOC(=O)C1CCN(c2ncnc3c2c(-c2ccccc2)cn3-c2cccc(C)c2)CC1	14.4%	–
CCc1ccc(NC(=O)CSc2nnc(-c3cnccn3)n2Cc2ccco2)cc1	–	39.8 µM (active)
O=C(CN1CCN(c2ccc(Cl)cc2)CC1)c1ccccc1	–	17.8 µM (active)
O=C(Nc1ccc2oc(-c3ccc(O)c(Br)c3)nc2c1)c1cc2ccccc2o1	-0.0022%	–
O=C(CCCCn1c(=O)[nH]c2ccccc2c1=O)NCc1ccc2c(c1)OCO2	–	2.51 µM (active)
CC(C)CC(NS(=O)(=O)c1ccc2c(c1)oc(=O)n2C)C(=O)NCc1ccccc1Cl (stereo not drawn)	-2.66%	–
CCO[C@@H]1OC(C(N)=O)=C[C@H](c2ccc(Br)cc2)[C@H]1CCCO	2.27%	–
COc1ccc(N2CCN(C3=NS(=O)(=O)C(c4cccc(Br)c4)=C3C)CC2)cc1	-3.56%	–
CCCCSc1ncnc2c1sc1nc(N3CCOCC3)c3c(c12)CCCC3	5.26%	–
Cc1ccccc1C(=O)N(Cc1ccc(N(C)C)cc1)CC1CCCO1 (stereo not drawn)	-4.37%	–
O=c1cc(-c2ccccc2)n2c(SCc3ccccc3)nnc2[nH]1	-4.13%	–
COc1ccccc1CNS(=O)(=O)c1cc(Br)cc2c1N(C(C)=O)C(C)C2 (stereo not drawn)	-2.24%	–
COc1cc(-c2noc(-c3ccc(N4CCCC4)c([N+](=O)[O-])c3)n2)cc(OC)c1OC	-30%	–
Cc1ccccc1NC(=O)Cn1c(=O)n(CCc2ccccc2)c(=O)c2ccccc21	8.99%	–
NC(=O)CC[C@@H]1NC(=O)[C@@H]2CCCN2C(=O)c2cc([N+](=O)[O-])cc(F)c2NCCC[C@@H](C(N)=O)NC1=O	–	44.7 µM (active)
O=C(CSc1nnc(-c2ccc(NS(=O)(=O)c3ccccc3)cc2)o1)NCC1CCCO1 (stereo not drawn)	1.62%	–
COc1ccc(OC)c(NC(=O)CN2CCCN(Cc3cc(C)ccc3C)S2(=O)=O)c1	0.344%	–
O=C(CSc1nc2ccc(Nc3nc(N4CCOCC4)nc(N4CCOCC4)n3)cc2s1)NCc1ccco1	-26.5%	–
Cc1c(Cl)cccc1NC(=O)NCc1ccc(C)n1C	–	35.5 µM (active)
CC(=O)Nc1ccc(NC(=O)CSc2nnc3c4cc(Br)ccc4n(C)c3n2)cc1	0.416%	–
O=C1C(=O)N(CCCO)C(c2ccccc2)/C1=C(\O)c1ccc(Br)cc1 (stereo not drawn)	11.9%	–
CCc1ccc(NC(=O)CN2C(=O)CCSc3ccc(S(=O)(=O)N4CCCC4)cc32)cc1	-1.49%	–
CC1=Nc2cc(C(=O)NCc3ccc(C)cc3)ccc2Sc2ccc(Cl)cc21	-3.91%	–

SMILES	activity change, negative = inhibition	Potency
O=C(C1CCCN(S(=O)(=O)c2cccc3nonc23)C1)N1CCN(c2ccccc2F)CC1 (stereo not drawn)	-12.4%	–
CC1CCN(C(=O)COC(=O)CCC(=O)c2cccs2)CC1	-0.877%	–
COc1ccc(-c2nn3c(-c4ccc(OC)cc4)nnc3c3ccccc23)cc1	8.01%	–
COc1ccc(/C=C(/NC(=O)c2ccco2)C(=O)Nc2ccc(C(C)=O)cc2)cc1	-6.99%	–
Cc1nc2sc(C)c(C)n2c(=O)c1S(=O)(=O)NCCc1ccc(Cl)cc1	0.289%	–
CCCCS(=O)(=O)c1oc(-c2cccs2)nc1S(=O)(=O)c1ccccc1	–	0.501 µM (active)
CCOC(=O)c1oc2ccc(S(=O)(=O)n3nc(-c4ccccc4OC)cc3N)cc2c1C	0.311%	–
CCOc1ccc(N2C(=O)/C(=C/c3ccc(C)o3)N(C)C2=S)cc1	–	28.2 µM (active)
O=C(CSc1nnc(-c2ccco2)n1CC1CCCO1)c1ccccc1 (stereo not drawn)	–	25.1 µM (active)
Cc1cccc(NC(=O)c2cc3c(C)nn(-c4ccccc4)c3s2)c1	2.56%	–
CC(=O)c1c(C)n(S(=O)(=O)c2ccc(Cl)cc2)c2ccc(NS(=O)(=O)c3ccc(Cl)cc3)cc12	-17.9%	–
CCC1(C)CC(=O)c2c(ccc3oc(C(=O)Nc4ccc(C(C)=O)cc4)c(C)c23)O1 (stereo not drawn)	6.5%	–
O=C(NCCCN1CCOCC1)c1ccc([N+](=O)[O-])cc1[N+](=O)[O-]	0.872%	–
Cc1c(NC(=O)Nc2cccc([N+](=O)[O-])c2)c(=O)n(-c2ccccc2)n1C	-26.1%	–
CCOC(=O)C1(Cc2ccccc2C)CCCN(C(=O)c2ccc(COC)o2)C1 (stereo not drawn)	–	15.8 µM (active)
CCOC(=O)c1c(S(=O)(=O)NCC(=O)Nc2ccc(Cl)c(C(F)(F)F)c2)c(C)n(C)c1C	-8.26%	–
Cc1ccc(/C=C/C(=O)Nc2ccc([N+](=O)[O-])c(NC(=O)/C=C/c3ccc(C)o3)c2)o1	–	22.4 µM (active)
COc1ccc(OCCCC(=O)Nc2nnc(C3CCCO3)s2)cc1 (stereo not drawn)	-23.5%	–
O=C(O)c1ccc(COc2c(F)c(F)cc(F)c2F)o1	–	35.5 µM (active)
Cc1nnc(NC(=O)/C=C/c2ccco2)s1	–	22.4 µM (active)
CCOc1ccc(-n2c(SCC(=O)NCc3ccccc3)nc3n[nH]c(C)c3c2=N)cc1	-2.25%	–
NS(=O)(=O)c1ccc(CCNC(=O)CCCCCn2c(=O)[nH]c3ccccc3c2=O)cc1	2.15%	–
CCOC(=O)c1cc2c(=O)n3ccccc3nc2n(CCCOC)c1=NC(=O)C(C)Oc1ccccc1 (stereo not drawn)	-2.86%	–
